# According to PubChem BioAssay:
# “And” between values parts separate entries of the source, which are not always exact repeats. Equal values may be shown once. The source made the active and inactive calls.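 Rule for the calls, unless noted: active = normalized viability below 100% at a tested concentration; inactive = the rest.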
# Key:
# [1] = viability loss with induced miR-34 in A549 – imaging, A549 dox-inducible miR-34, nuclei and caspase counts, primary screen (AID 1347080;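 active = compounds whose cell count with miR-34 switched on is under 0.7 times the count with it off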); details: A549 miR-34 inducible, Hoechst nuclei count, 48 h
# [2] = MELAS cybrid and Rieske KO viability enhancers – cell-based, MELAS cybrids, Rieske KO mouse fibroblasts, CellTiter-Glo, primary screen (AID 1508586;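 active = mean z-score across replicates of 1.96 or higher in either the MELAS or the Rieske mutant cell line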;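 note: z relative to plate mean and SD of compound and empty wells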); details: low glucose
# [3] = drug combination growth inhibition, ovarian cancer – cell-based, oncology-focused library, rucaparib conditional, profiling panel (AID 1508598); details: patient-derived ovarian cancer cells, CellTiter-Glo viability, 144 h, stronger effect = lower value
# [4] = growth inhibition, single agent or in combination, cell-based, chromothripsis tumors, cisplatin or BGB combos (AID 1671449; in the data active = inhibition above about 80%;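 note: cells exposed for 96 hours; 0% = vehicle DMSO and 100% = killing by high DMSO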); details: LFS_MB_P medulloblastoma cells
# [5] = growth inhibition, single agent and combos, cell-based, chromothripsis tumors, cisplatin or BGB combos (AID 1671450; in the data active = inhibition above about 80%;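 note: cells exposed to compound for four days; 0% = vehicle DMSO and 100% = cell killing by high DMSO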); details: HDN33 neuroblastoma cells, stronger effect = higher value
# [6] = growth inhibition, single agents and combos, ICB984, cell-based, cisplatin or BGB combos, synergistic combos for chromothripsis tumors (AID 1671451); details: ICB984 medulloblastoma cells, drug combinations, BGB IC20 combo, at 0.005 µM, stronger effect = higher value;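 note: cells exposed for 96 hours before readout; 0% = vehicle DMSO and 100% = killing by high DMSO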
smiles,measurement,setting,value
CCOC(=O)NCCCC(=O)NCCc1ccccc1,fold change,"[1]; stronger effect = lower value, cell number ratio, induced over uninduced",0.978 (inactive)
same,fold change,[1]; measured here: relative caspase fold change +Dox/-Dox,0.408
same,cell count,"[1]; measured here: total cells with miR-34 induction, stronger effect = lower value",8950
same,cell count,[1]; measured here: total cells without miR-34 induction,9150
same,z-score,"[2]; MELAS cybrid survival, CellTiter-Glo 48 h, stronger effect = higher value",-0.307 (inactive)
same,z-score,"[2]; Rieske KO mouse fibroblast survival, CellTiter-Glo 72 h",0.919
same,viability,"[3]; at 0.000305 µM, OCI-C5x cells, with rucaparib 10 µM, 100% = cells with rucaparib alone",123% (inactive)
same,viability,"[3]; at 0.000305 µM, OCI-C5x cells, without rucaparib",98.5% (active)
same,viability,"[3]; at 0.000305 µM, OCI-P5x cells, with rucaparib 20 µM, 100% = cells with rucaparib alone",93.8% (active)
same,viability,"[3]; at 0.000305 µM, OCI-P5x cells, without rucaparib",94.2% (active)
same,viability,"[3]; at 0.00122 µM, OCI-C5x cells, with rucaparib 10 µM, 100% = cells with rucaparib alone",108% (inactive)
same,viability,"[3]; at 0.00122 µM, OCI-C5x cells, without rucaparib",102% (inactive)
same,viability,"[3]; at 0.00122 µM, OCI-P5x cells, with rucaparib 20 µM, 100% = cells with rucaparib alone",95.3% (active)
same,viability,"[3]; at 0.00122 µM, OCI-P5x cells, without rucaparib",93.4% (active)
same,viability,"[3]; at 0.00488 µM, OCI-C5x cells, with rucaparib 10 µM, 100% = cells with rucaparib alone",111% (inactive)
same,viability,"[3]; at 0.00488 µM, OCI-C5x cells, without rucaparib",110% (inactive)
same,viability,"[3]; at 0.00488 µM, OCI-P5x cells, with rucaparib 20 µM, 100% = cells with rucaparib alone",92.7% (active)
same,viability,"[3]; at 0.00488 µM, OCI-P5x cells, without rucaparib",96.6% (active)
same,viability,"[3]; at 0.0195 µM, OCI-C5x cells, with rucaparib 10 µM, 100% = cells with rucaparib alone",116% (inactive)
same,viability,"[3]; at 0.0195 µM, OCI-C5x cells, without rucaparib",115% (inactive)
same,viability,"[3]; at 0.0195 µM, OCI-P5x cells, with rucaparib 20 µM, 100% = cells with rucaparib alone",93.3% (active)
same,viability,"[3]; at 0.0195 µM, OCI-P5x cells, without rucaparib",94.2% (active)
same,viability,"[3]; at 0.0781 µM, OCI-C5x cells, with rucaparib 10 µM, 100% = cells with rucaparib alone",110% (inactive)
same,viability,"[3]; at 0.0781 µM, OCI-C5x cells, without rucaparib",108% (inactive)
same,viability,"[3]; at 0.0781 µM, OCI-P5x cells, with rucaparib 20 µM, 100% = cells with rucaparib alone",94.7% (active)
same,viability,"[3]; at 0.0781 µM, OCI-P5x cells, without rucaparib",99.6% (active)
same,viability,"[3]; at 0.313 µM, OCI-C5x cells, with rucaparib 10 µM, 100% = cells with rucaparib alone",117% (inactive)
same,viability,"[3]; at 0.313 µM, OCI-C5x cells, without rucaparib",106% (inactive)
same,viability,"[3]; at 0.313 µM, OCI-P5x cells, with rucaparib 20 µM, 100% = cells with rucaparib alone",88.9% (active)
same,viability,"[3]; at 0.313 µM, OCI-P5x cells, without rucaparib",104% (inactive)
same,viability,"[3]; at 1.25 µM, OCI-C5x cells, with rucaparib 10 µM, 100% = cells with rucaparib alone",118% (inactive)
same,viability,"[3]; at 1.25 µM, OCI-C5x cells, without rucaparib",111% (inactive)
same,viability,"[3]; at 1.25 µM, OCI-P5x cells, with rucaparib 20 µM, 100% = cells with rucaparib alone",89.5% (active)
same,viability,"[3]; at 1.25 µM, OCI-P5x cells, without rucaparib",99.1% (active)
same,viability,"[3]; at 5 µM, OCI-C5x cells, with rucaparib 10 µM, 100% = cells with rucaparib alone",116% (inactive)
same,viability,"[3]; at 5 µM, OCI-C5x cells, without rucaparib",109% (inactive)
same,viability,"[3]; at 5 µM, OCI-P5x cells, with rucaparib 20 µM, 100% = cells with rucaparib alone",83.3% (active)
same,viability,"[3]; at 5 µM, OCI-P5x cells, without rucaparib",89.3% (active)
same,inhibition,"[4]; at 0.5 µM, stronger effect = higher value",-22.5% (inactive) and -16.6% (inactive)
same,inhibition,"[4]; measured here: combination with BGB IC20, at 0.005 µM",-34.5% and -4.15%
same,inhibition,"[4]; measured here: combination with BGB IC40, at 0.005 µM",74.6% and -15.4%
same,inhibition,"[4]; measured here: combination with BGB IC40, at 0.05 µM",-17.3% and -8.02%
same,inhibition,"[4]; measured here: combination with cisplatin, at 0.5 µM, stronger effect = higher value",-12.8% and -32.3%
same,inhibition,"[4]; measured here: combination with cisplatin, at 5 µM, stronger effect = higher value",-34.9% and -31.3%
same,inhibition,"[5]; BGB combo, at 5 µM",-65.3% and -26.9%
same,inhibition,[5]; at 0.5 µM,-38.5% (inactive) and -17.7% (inactive)
same,inhibition,"[5]; cisplatin combo, at 5 µM",-63.5% and -31.2%
same,inhibition,"[5]; measured here: with BGB IC20 combination, at 0.5 µM",-39.2% and -23.4%
same,inhibition,"[5]; measured here: with cisplatin IC20 combination, at 0.5 µM",-28% and -17.7%
same,inhibition,"[5]; single agent, at 5 µM",-54.8% and -22.1%
same,inhibition,[6],-37.9% and -8.12%
